Laboratory results as given in PubChem BioAssay (NCATS).
Records with an inconclusive call do not appear. Calls of active or inactive are those of the source. Calls follow the shape of the dose curve; as a rule, active = well fitted cell-killing curve with a large enough effect; inconclusive = small, poorly fitted or top-dose-only effect; inactive = flat fitted curve, though single readings scatter.

assay: Cell Viability - LYMP2-023 (AID 975); details: LYMP2-023 lymphoblastoid cell viability; series mostly up to 92.2 µM; activity change, negative = cytotoxicity: at the top concentration;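 also: plate controls were DMSO only for no effect and 92 µM tetraoctylammonium bromide control for full effect; nearly all actives have a fitted effect of over 55% in size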
Description: NIH Chemical Genomics Center [NCGC]
NIH Molecular Libraries Screening Centers Network [MLSCN]
National Institutes of Environmental Health Sciences [NIEHS]
National Toxicology Program [NTP]
We have developed a 1536-well cell-based assay for quantitative high throughput screening (qHTS) against a number of cell lines to determine in vitro cytotoxicity of small molecules. This particular assay uses a human lymphoblastoid cell line (LYMP2-023) purchased from Coriell Institute for Medical Research.
NCGC Assay Protocol Summary:
The CellTiter-Glo luminescent cell viability assay (Promega) is a homogeneous method to measure the number of viable cells in culture. The end point readout of this assay is based on quantitation of intracellular ATP, an indicator of metabolic activity, using the luciferase reaction. Luciferase catalyzes the oxidation of beetle Luciferin to oxyluciferin and light in the presence of ATP. The luminescent signal is proportional to amount of ATP present.
Using the CellTiter-Glo luminescent cell viability assay, the amount of cellular ATP was measured in the lymphoblastoid cell line with complete culture medium following compound treatment for 24 hours. The assay was performed in opaque white Kalypsys 1536-well plates. In the screen, tetraoctylammonium bromide was used as positive control. Library compounds were measured for their ability to cause acute toxicity in the cell line, as reflected by a decrease in intracellular ATP levels, in a concentration-dependent manner. […] AC50 values were determined from concentration-response data modeled with the standard Hill equation.
qHTS protocol for CellTiter Glo lymphoblastoid cellular assay
[Step] [Parameter] [Value] [Description]
1. Reagent; 5 uL; 2500 lymphoblastoid cells/well
2. Time; 5 hr; 37 C incubation
4. Controls; 23 nL; Tetraoctylammonium bromide 6.4pM to 92 uM
5. Time; 24 hr; 37 C incubation
6. Reagent; 5 uL; CellTiter Glo reagent
7. Time; 30 min; Room Temperature
8. Detection; Luminescence; Viewlux plate reader
Keywords: cell viability, cytotoxicity, lymphoblastoid cell line, luminescence, NTPHTS, NTPHTS_NCGC, NIEHS, DSSTox, MLSMR, MLSCN, NIH Roadmap, qHTS, NCGC

Compound	activity change, negative = cytotoxicity
COc1cc(-c2ccc(N)c(OC)c2)ccc1N	0.219% (inactive)
Cc1ccc(N)cc1Cl	-5.42% (inactive)
O=C(O)C(Cl)Br (stereo not given)	-3.3% (inactive)
N#CCCCCC#N	1.49% (inactive)
Cc1cccc(C)c1N	3.04% (inactive)
CNC(=O)O/N=C/C(C)(C)S(C)=O (stereo not given)	2.59% (inactive)
Nc1ccc2ccccc2c1	1.23% (inactive)
Nc1cccc(Cl)c1	1.01% (inactive)
Nc1ccc(-c2ccc(N)cc2)cc1	0.419% (inactive)
Oc1c(Cl)c(Cl)cc(Cl)c1Cl	-5.39% (inactive)
Clc1cccc(Cl)c1	3.92% (inactive)
Cc1cc(-c2cc(C)c(N)c(C)c2)cc(C)c1N	1.33% (inactive)
CCC[N+](=O)[O-]	-1.29% (inactive)
C=CCO	-8.31% (inactive)
Clc1cc(Cl)c(Cl)c(Cl)c1	0.223% (inactive)
c1ccc(N=NNc2ccccc2)cc1	1.42% (inactive)
C=CCBr	6.54% (inactive)
CCNCC	2.07% (inactive)
C=CCCl	3.5% (inactive)
COC(=O)Nc1nc2ccccc2[nH]1	-8.21% (inactive)

Compound	activity change, negative = cytotoxicity
N#CC(Cl)(Cl)Cl	-0.771% (inactive)
CC(C)(Cl)Cl	0.0991% (inactive)
Oc1cc(Cl)c(Cl)c(Cl)c1Cl	-27.5% (inactive)
CCN(CC)N=O	1.25% (inactive)
Brc1cccc(-c2ccccc2)c1	-0.995% (inactive)
CCCCC(=O)Cl	1.21% (inactive)
CC(C)(OOC(C)(C)c1ccccc1)c1ccccc1	1.19% (inactive)
Cc1ccc(N)c(N)c1	-30.7% (inactive)
CCCCCc1cc(O)cc(O)c1	2.36% (inactive)
ClC(Br)Br	-8.46% (inactive)
CC(C)C#N	6.79% (inactive)
O=C(O)CCl	-4.34% (inactive)
CCCCOC(C)=O	0.141% (inactive)
O=C(O)C(Br)Br	-14.7% (inactive)
CCCCCOC(=O)c1ccccc1C(=O)OCCCCC	-0.348% (inactive)
BrC(Br)Br	0.554% (inactive)
CN(C)C(=O)Nc1cccc(C(F)(F)F)c1	-2.87% (inactive)
O=[N+]([O-])c1ccccc1CCl	-36.7% (inactive)
O=c1ccc(=O)[nH][nH]1	-2.6% (inactive)
CC(C)(C)c1ccccc1O	1.43% (inactive)
